In general, Inhibition refers to the drop in the measured response relative to a control, in per cent.

Here are results for 62 compounds from ChEMBL document CHEMBL1157539, “Thousands of chemical starting points for antimalarial lead identification” (Nature, 2010).

Holding throughout (assay type): functional
For experiment [1], the system named is Plasmodium falciparum. Put plainly: GSK_TCMDC: Inhibition of Plasmodium falciparum 3D7 in whole red blood cells, using parasite LDH activity as an index of growth. Test compounds present at 2uM.
Experiment [2] deals with Plasmodium falciparum. Put plainly: GSK_TCMDC: Inhibition of Plasmodium falciparum Dd2 in whole red blood cells, using parasite LDH activity as an index of growth. Test compounds present at 2uM.
In another experiment the test system is HepG2. Put plainly: GSK_TCMDC: Percent inhibition of human HepG2 cell line. Test compounds present at 10uM.

Turning to `Cc1c[nH]c2cc(/C=C/C(=O)NC3CCC(CCN4CCc5ccc(C#N)cc5CC4)CC3)ccc12.Cl` (stereo unspecified), the figures for the Inhibition in the experiment on Plasmodium falciparum [1], in the experiment on Plasmodium falciparum [2] and in the experiment with HepG2 were 95%, 59% and 0%, respectively.
The matching figures for `Nc1nc(O)c2c(n1)CCc1c(Br)cccc1-2`: 97%, 0% and 66%.
Consider `Cc1c[nH]c(CCNC(=O)c2cc(-c3ccc(Cl)cc3)cs2)n1`, for which the results for the Inhibition in the experiment with Plasmodium falciparum [1], with Plasmodium falciparum [2] and in the experiment on HepG2 were 100%, 7% and 12%, respectively.
The matching figures for `COc1ccc(CCNC(C)Cc2ccc(C(=O)Nc3ccc(CC(C)NCCc4cccc(Cl)c4)cc3)cc2)cc1` (stereo unspecified): 100%, 89% and 99%.
The matching figures for `COc1ccc(CNCc2ccccc2)cc1-c1ccc(S(=O)(=O)NCCN2CCCC2)c(C)c1.O=C(O)C(F)(F)F`: 99%, 50% and 33%.
`O=C(/C=C/c1ccc(Cl)c(Cl)c1)NCCCCCN1CCCN(C(=O)Nc2ccc(F)c(F)c2)CC1`: the values for the Inhibition in the experiment on Plasmodium falciparum [1], in the experiment with Plasmodium falciparum [2] and in the experiment on HepG2 were 100%, 0% and 26%, respectively.
The matching figures for `Cc1c(CCc2cccc(F)c2F)[nH]c2ccccc2c1=O`: 91%, 90% and 41%.
For the compound `CC(C)CNc1c2c(nc3cnn(-c4c5c(nc6cn[nH]c46)CCCC5)c13)CCCC2`, the Inhibition was found to be 100% in the experiment on Plasmodium falciparum [1], 0% in the experiment on Plasmodium falciparum [2] and 7% in the experiment with HepG2.
The like results for `Cc1cc(NC(=O)NCCN2CCC(NS(=O)(=O)c3ccccc3Cl)C2)c2ccccc2n1` (stereo unspecified) were, in that order, 97%, 43% and 1%.
For `Cc1ccc(O)cc1Nc1ccnc2cc(-c3cccc(CNCCS(C)(=O)=O)c3)ccc12`, the Inhibition in the experiment with Plasmodium falciparum [1] amounted to 99%; with Plasmodium falciparum [2] it was 100%; in the experiment on HepG2, 9%.
The like results for `CCCNC(=O)c1cncc(-c2ccc(CNC3Cc4ccccc4C3)cc2)c1.O=C(O)C(F)(F)F` were, in that order, 97%, 21% and 9%.
The matching figures for `COc1ccc2c(=NN=Cc3ccc(OC)c4ccccc34)cc(C)[nH]c2c1`: 100%, 99% and 3%.
`CC(CN(C)C)C(=O)Nc1cccc(-c2ccc(-c3nc4ccccc4[nH]3)cc2)c1` (stereo unspecified): the values for the Inhibition in the experiment on Plasmodium falciparum [1], with Plasmodium falciparum [2] and with HepG2 were 98%, 25% and 1%, respectively.
The matching figures for `Clc1ccc(OCc2ccccc2)c(-c2nc(-c3nc4ncc(Br)cc4[nH]3)cs2)c1`: 100%, 77% and 0%.
The like results for `COc1ccc(C2NCCc3c2[nH]c2ccccc32)cc1CN1CCN(c2ccc(F)cc2)CC1.Cl` (stereo unspecified) were, in that order, 97%, 56% and 37%.
The like results for `Cc1ccc(NC(=O)c2ccc(CN3CCCN(CCC(C)C)CC3)cc2)cc1F.O=C(O)C(F)(F)F` were, in that order, 91%, 31% and 40%.
With `O=C(O)C(F)(F)F.O=c1cc(N2CCNCC2)c(Cl)nn1Cc1ccc(NS(=O)(=O)c2ccc(Oc3ccccc3)cc2)cc1`, the Inhibition in the experiment with Plasmodium falciparum [1] was 100%; in the experiment on Plasmodium falciparum [2] it was 0%; with HepG2, 3%.
The matching figures for `Cc1ccc(NC(=O)c2cc(S(=O)(=O)NC(C)(C)C)ccc2C)nc1`: 86%, 80% and 0%.
Regarding `CCC(C)c1ccc(NC(=O)Nc2ccc(Cn3ncc(N4CCCNCC4)c(Cl)c3=O)cc2)cc1.O=C(O)C(F)(F)F` (stereo unspecified), the Inhibition with Plasmodium falciparum [1] is recorded as 83%; in the experiment on Plasmodium falciparum [2] it was 31%; with HepG2, 0%.
The like results for `CC(C)c1cccc(C(C)C)c1NC(=O)NNC(=O)c1ccc(CCN2CCC(c3nc(COCC(F)(F)F)c(-c4ccc(F)cc4)o3)CC2)cc1` were, in that order, 88%, 34% and 61%.
The matching figures for `CS(=O)(=O)c1ccc(CCNCc2ccc(-c3ccc(CN(C(=O)c4cccc(C#N)c4)C4CCN(Cc5ccccc5)CC4)cc3)nc2)cc1.O=C(O)C(F)(F)F`: 96%, 56% and 20%.
Consider `c1ccc(COc2ccccc2COc2ccccc2-c2ccc3cccnc3n2)cc1`, for which the Inhibition in the experiment with Plasmodium falciparum [1] came out at 87%; in the experiment on Plasmodium falciparum [2], 95%; in the experiment on HepG2, 0%.
The like results for `Cn1ccnc1CNC(=O)c1ccc(-c2cccc(-c3nc4cc(C(F)(F)F)ccc4[nH]3)c2)cc1` were, in that order, 100%, 80% and 20%.
The like results for `NC1=NC(Cc2ccccc2)(c2ccncc2)C(=O)N1CCCc1ccccc1` (stereo unspecified) were, in that order, 86%, 1% and 1%.
For `Cc1ccccc1Oc1nc2ccccc2nc1SCC(=O)NC(C)C`, the figures for the Inhibition with Plasmodium falciparum [1], in the experiment on Plasmodium falciparum [2] and in the experiment with HepG2 were 97%, 55% and 0%, respectively.
For the compound `CCNc1cc(C(=O)N[C@@H](Cc2ccc(F)c(F)c2)[C@H](O)CNC2CCCCC2)cc(N2CCCCS2(=O)=O)c1.Cl`, the Inhibition is listed as 100% in the experiment on Plasmodium falciparum [1], 84% with Plasmodium falciparum [2] and 1% in the experiment on HepG2.
The like results for `NC1CCN(Cc2cccc(-c3csc(-c4nc5ccccc5[nH]4)c3)c2)C1.O=C(O)C(F)(F)F` (stereo unspecified) were, in that order, 99%, 10% and 10%.
Turning to `Cc1cc(Nc2ccc(Oc3ccc(Cl)cc3)cc2)nc(N)n1`, the results for the Inhibition with Plasmodium falciparum [1], in the experiment on Plasmodium falciparum [2] and in the experiment on HepG2 were 100%, 71% and 49%, respectively.
The matching figures for `COc1cc2c(C3CCN(CC4CCC(NC(=O)/C=C/c5ccc(Cl)c(Cl)c5)CC4)CC3)c[nH]c2cn1` (stereo unspecified): 100%, 100% and 44%.
On to `COC(=O)[C@@H](NC(=O)[C@H](CC(C)C)Nc1ccc(C#N)c2ccccc12)c1ccc(O)cc1.O=C(O)C(F)(F)F`, for which the values for the Inhibition with Plasmodium falciparum [1], with Plasmodium falciparum [2] and in the experiment on HepG2 were 98%, 87% and 4%, respectively.
The like results for `Cn1cnc(CCNC(=O)c2ccc(-c3ccc(-c4nc5cc(F)ccc5[nH]4)cc3)cc2)c1` were, in that order, 92%, 15% and 17%.
Regarding `FC(F)(F)c1ccc2c(C=Cc3ccncc3)c[nH]c2c1`, the Inhibition in the experiment with Plasmodium falciparum [1] is reported as 98%; with Plasmodium falciparum [2], 76%; in the experiment on HepG2 it was 0%.
The matching figures for `CCc1cc(NCc2ccncc2)nc(Nc2ccc(F)cc2)n1`: 92%, 17% and 8%.
The matching figures for `Fc1ccc2[nH]c(-c3ccc(-c4ccc(CN5CCN(c6ccncc6)CC5)cc4)cc3)nc2c1.O=C(O)C(F)(F)F`: 100%, 100% and 37%.
Consider `COc1ccc2nccc([C@@H](O)CN3CCC(NCc4cc5ccc(Cl)cc5[nH]4)CC3)c2c1.O=C(O)C(=O)O`, for which the Inhibition in the experiment on Plasmodium falciparum [1] was 99%; with Plasmodium falciparum [2] it was 61%; in the experiment with HepG2, 30%.
As for `O=C(Nc1nccs1)c1cn(-c2ccccc2)nc1-c1ccc(Cl)s1`, the Inhibition in the experiment on Plasmodium falciparum [1] was 96%; in the experiment on Plasmodium falciparum [2], 18%; with HepG2, 9%.
With `CC(CCc1ccccc1)NCC(O)c1ccc2c3c(cccc13)C(=O)N2C.Cl` (stereo unspecified), the Inhibition stood at 99% in the experiment with Plasmodium falciparum [1], 57% with Plasmodium falciparum [2] and 37% in the experiment on HepG2.
`Cc1ccc(Cn2ncc(N3CCCNCC3)c(Cl)c2=O)cc1NC(=O)Nc1ccc(-c2ccccc2)cc1`: the Inhibition was 100% with Plasmodium falciparum [1], 38% in the experiment on Plasmodium falciparum [2] and 55% in the experiment on HepG2.
The matching figures for `CCCCCN1C(=O)C(c2ccccc2)(c2ccccc2)N=C1N`: 97%, 68% and 18%.
The matching figures for `Cc1cccc(CC(=N)NCCCCCCNC(=N)Cc2cccc(C)c2)c1.Cl`: 97%, 97% and 12%.
The like results for `O=C(NCCCCN1CCC(c2cccc3ccccc23)CC1)c1ccc(-c2ccc(C(F)(F)F)cn2)cc1` were, in that order, 91%, 36% and 31%.
Consider `Cl.N=C(N)c1ccc(OCc2cccc(COc3ccc(C(=N)N)cc3I)c2)c(I)c1`, for which the results for the Inhibition in the experiment on Plasmodium falciparum [1], with Plasmodium falciparum [2] and in the experiment with HepG2 were 100%, 100% and 7%, respectively.
`CCCC(=O)Nc1ccc(OCCCN(Cc2ccccc2F)c2ccc(C#N)c(C(F)(F)F)c2)cc1`: the Inhibition with Plasmodium falciparum [1] was 89%; with Plasmodium falciparum [2], 93%; with HepG2 it was 7%.
The like results for `Cc1ccc(C(=O)Nc2cccc(CN3CCCN(Cc4ccc(O)cc4)CC3)c2)cc1.O=C(O)C(F)(F)F` were, in that order, 88%, 5% and 0%.
For `Cc1ccc(S(=O)(=O)NC2CCN(c3ccnc4cc(Cl)ccc34)C2)cc1.O=C(O)C(F)(F)F` (stereo unspecified), the Inhibition is 99% with Plasmodium falciparum [1], 90% in the experiment with Plasmodium falciparum [2] and 21% in the experiment with HepG2.
The matching figures for `COc1ccc(OCC(=O)Nc2cc(-c3nc4ccccc4[nH]3)ccc2Cl)cc1`: 94%, 33% and 18%.
The like results for `CCc1c(CCNCCCCCCNCCc2ccc3c(c2C)OCO3)ccc2c1OCO2.Cl` were, in that order, 100%, 7% and 59%.
Regarding `Fc1ccc2[nH]c(-c3cccc(-c4cccc(CNCc5ccccc5)c4)c3)nc2c1.O=C(O)C(F)(F)F`, the figures for the Inhibition in the experiment on Plasmodium falciparum [1], in the experiment on Plasmodium falciparum [2] and with HepG2 were 100%, 52% and 24%, respectively.
For `O=C(Nc1ccc2c(c1)CN(Cc1ccc(N3CCCC3)o1)CCC2)c1cncs1.O=CO`, the Inhibition amounted to 84% with Plasmodium falciparum [1], 37% with Plasmodium falciparum [2] and 15% with HepG2.
The matching figures for `O=C(Nc1ccc2[nH]c(-c3ccccc3)nc2c1)c1cc(-c2ccc3c(c2)OCCO3)n[nH]1.O=C(O)C(F)(F)F`: 100%, 75% and 58%.
The like results for `CCC(C)NS(=O)(=O)c1ccc2nc(Nc3ccc(C)cc3)n(C3CCCCC3)c2c1` (stereo unspecified) were, in that order, 97%, 97% and 0%.
Consider `COc1ccc(Oc2ccc(Nc3ccnc4ccc(C(F)(F)F)cc34)cc2)cc1OC.Cl`, for which the results for the Inhibition in the experiment on Plasmodium falciparum [1], with Plasmodium falciparum [2] and with HepG2 were 90%, 17% and 0%, respectively.
As to `COc1cccc2c(NN=Cc3cccc(Cl)c3)ccnc12`, the values for the Inhibition in the experiment with Plasmodium falciparum [1], in the experiment with Plasmodium falciparum [2] and in the experiment on HepG2 were 100%, 77% and 19%, respectively.
The like results for `O=C(Nc1ccc(-c2cccc(-c3nc4cc(C(F)(F)F)ccc4[nH]3)c2)cc1)c1csnn1` were, in that order, 98%, 25% and 42%.
The matching figures for `Cl.Clc1cccnc1N1CCN(c2ncccc2Cl)CC1`: 97%, 0% and 2%.
The matching figures for `CC(C)c1ccc(NC(=O)c2ccc(CN3CCCN(Cc4cccc(Cl)c4)CC3)cc2)cc1.O=C(O)C(F)(F)F`: 90%, 12% and 45%.
Regarding `COc1ccc2nc(C)cc(N/N=C/c3cccc([N+](=O)[O-])c3)c2c1`, the figures for the Inhibition with Plasmodium falciparum [1], with Plasmodium falciparum [2] and in the experiment on HepG2 were 100%, 97% and 6%, respectively.
Take `COc1ccccc1-c1[nH]c2ccccc2c1CN1CCC(c2c(C)cccc2C)CC1`: the Inhibition in the experiment with Plasmodium falciparum [1] is 96%; in the experiment on Plasmodium falciparum [2], 13%; in the experiment with HepG2, 49%.
The like results for `Cl.Oc1cccc(-c2nc3cc(C4=NC5CCCCC5N4)ccc3[nH]2)c1` (stereo unspecified) were, in that order, 98%, 97% and 0%.
The matching figures for `O=C(CCc1ccccc1)NC(c1ccc(Cl)cc1)c1ccc2cccnc2c1O` (stereo unspecified): 95%, 49% and 59%.
The like results for `CN(C)CC(O)C(c1ccccc1)c1ccc(Cl)cc1.O=C(O)CCC(=O)O` (stereo unspecified) were, in that order, 99%, 4% and 4%.
Turning to `Cc1cc(-c2cccc3c(C(=O)N4CCc5cc6nccc(N7CCCN(C)CC7)c6cc54)cccc23)cc(C)n1.Cl`, the Inhibition in the experiment with Plasmodium falciparum [1] amounted to 100%; with Plasmodium falciparum [2], 100%; with HepG2, 17%.
